Compound activity from PubChem.
Compounds with a hit are over-represented: about 3.2% of the library has one in this group of screens.
MsrA inhibitor: inhibits bovine methionine sulfoxide reductase A | purified bovine MsrA, absorbance read-out | inhibition, % at 15.5 µM | 360,000 compounds, 0.75% hits | AID 651718;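 further: 0% = vehicle wells with enzyme and 100% = reference inhibitor wells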
rCAG binder: molecules binding r(CAG) RNA repeats | 370,000 compounds, 1.3% hits | inhibition, % at 3 µM | r(CAG) RNA repeat, TO-PRO-1 dye displacement fluorescence;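 active means inhibition above the plate cutoff, the mean of all test compounds on that plate plus 3 SD, cut at about 35% in these data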;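 further: 0% = DMSO alone and 100% = 100 µM mitoxantrone as full dye displacement; higher means more dye released from RNA so lower well fluorescence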
HGIII-sPLA2 inh: Inhibits HGIII-sPLA2 liposome hydrolysis, primary screen | AID 743126 | 370,000 compounds, 0.56% hits | Q9NZ20 | inhibition, % at 12.2 µM | QFRET BODIPY PC-A2 liposome hydrolysis, fluorescence;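 active means inhibition above mean plus 3 SD of compounds lying within the high and low control bounds, cut at about 19% in these data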;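 further: 0% = median of test compound wells and 100% = no enzyme DMSO wells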
Target sequence (Q9NZ20 whole entry, looked up): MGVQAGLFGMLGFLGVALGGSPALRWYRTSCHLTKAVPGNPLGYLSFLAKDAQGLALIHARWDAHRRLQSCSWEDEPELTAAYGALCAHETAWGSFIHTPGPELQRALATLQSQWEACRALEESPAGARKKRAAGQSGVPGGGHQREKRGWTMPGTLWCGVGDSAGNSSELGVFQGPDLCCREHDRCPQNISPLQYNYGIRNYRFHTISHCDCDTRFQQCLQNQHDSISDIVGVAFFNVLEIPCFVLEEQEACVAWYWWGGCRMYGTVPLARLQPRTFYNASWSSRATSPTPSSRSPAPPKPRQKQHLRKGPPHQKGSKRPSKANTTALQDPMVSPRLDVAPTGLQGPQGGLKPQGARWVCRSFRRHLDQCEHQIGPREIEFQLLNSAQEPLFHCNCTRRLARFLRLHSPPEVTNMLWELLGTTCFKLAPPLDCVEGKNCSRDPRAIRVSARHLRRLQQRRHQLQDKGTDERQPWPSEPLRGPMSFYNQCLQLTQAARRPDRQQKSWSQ
MsrA act: activators of bovine methionine sulfoxide reductase A; AID 602163; activation, % at 10.6 µM; 360,000 compounds, 0.3% hits; purified bovine MsrA, absorbance read-out; in the data active means activation above about 7.5%;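 further: 0% = vehicle and 100% = reference activator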
PG9 binder: binds the HIV-1 gp120 antibody PG9 | 360,000 compounds, 0.43% hits | AID 624416 | inhibition, % at 6.7 µM | TR-FRET gp120-PG9 antibody binding; in the data active means inhibition above about 8.5%
MsrA conf: bovine MsrA inhibition, confirmed | purified bovine MsrA, absorbance read-out | inhibition, % at 15.5 µM | 2,300 compounds, 41% hits | shares compounds with MsrA inhibitor;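 further: coupled to thioredoxin reductase with NADPH and selenocystamine and DMSO as substrate; 0% = vehicle only and 100% = full effect of reference inhibitor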
The depositor's hits bear a star; · = not tested or not shown. Unless noted, no stated cut-off is given here; in the data, active means inhibition above about 4.5%; inactive means the rest.

SMILES	MsrA inhibitor	rCAG binder	HGIII-sPLA2 inh	MsrA act	PG9 binder	MsrA conf
O=C(NN=Cc1ccc(O)cc1)c1cc(-c2ccc(Cl)cc2)n[nH]1	·	10	-4	·	·	·
COc1ccc(-n2c(Cc3cccs3)nnc2SCC(=O)Nc2cccc3ccccc23)cc1	·	4	-28	·	·	·
Cc1cccc(C(=O)N[C@H](C(=O)Nc2ccc(S(=O)(=O)NC3=NCCCCC3)cc2)C(C)C)c1	1	2	-16	-3	2	·
Oc1ccc(/C=N/Nc2nccnc2Cl)c(O)c1	5.1*	2	-38	-8	-4	4
COc1ccc(/C=C(/NC(=O)c2ccccc2)C(=O)N/N=C/c2ccncc2)cc1	6.0*	5	4	-3	-1	4.9*
O=C(O)c1ccc(S(=O)(=O)/N=C2\C=C(Nc3ccccc3F)C(=O)c3ccccc32)cc1	46*	33	-2	-2	-3	47*
COC(=O)[C@]1(CNC(C)=O)CC(=O)N(Cc2ccc(Cl)cc2)[C@@H]1c1ccc(OC)cc1	·	2	9	·	·	·
O=C(O)c1ccc2c(=O)n3c(nc2c1)/C(=C/c1ccc(F)cc1)CC3	5.5*	10	9	-2	-3	4
Cc1c(Cl)cnc(NC(=O)COC(=O)c2ccc([N+](=O)[O-])s2)c1Cl	1	21	-1	0	-6	·
O=C(NC1CCC1)c1ccc(C#CC2CC2)c[n+]1[O-]	·	2	14	·	·	·
O=C(N/N=C/c1ccc([N+](=O)[O-])s1)c1ccccc1	2	-1	-2	6	-2	·
OC1OC2COC(c3ccccc3)OC2C(O)C1O (centres undefined)	0	0	2	·	1	·
COc1cc(/C=N/NC(=O)c2ccc(C)nc2)cc([N+](=O)[O-])c1O	5.3*	4	3	-9	-16	4
CCCCOC(=O)Nc1ccc(S(=O)(=O)Nc2cc(C)nc(C)n2)cc1	0	3	0	-6	2	·
CCCCCCCCN1C(=O)[C@@H](CC(=O)N2CCN(C(=O)OCC)CC2)C[C@@]2(C(=O)OC)C1=C[C@H](COCc1ccccc1)O[C@@H]2C	·	6	-18	·	·	·
COc1cc(/C=C/C(=O)Nc2ccc(S(=O)(=O)Nc3ncccn3)cc2)ccc1OCC#N	4.9*	19	-19	-5	0	2
COC(=O)c1sc(SC)c(S(=O)(=O)C(C)C)c1N	2	-2	8	-3	-1	·
COc1cccc2sc(Nc3nc(-c4cc5ccccc5oc4=O)cs3)nc12	1	20	-4	-3	-5	·
O=C(O)c1cccc(NC2=C(Cl)C(=O)c3ccccc3C2=O)c1	4.9*	2	6	-10	-6	1
COC(=O)[C@]12C[C@H](CC(=O)N3CCN(C(=O)C4CC4)CC3)C(=O)N(CCc3ccc(OC)c(OC)c3)C1=C[C@H](C(C)(C)C)O[C@@H]2C	·	3	-1	·	·	·
NS(=O)(=O)c1ccc(NC(=O)/C=C/c2cccs2)cc1	8.2*	6	-8	-11	0	5.1*
O=C(CNC(=O)c1cccs1)N/N=C/c1ccc(O)cc1O	3	-1	-9	-3	-1	·
Cc1onc(-c2ccccc2)c1C(=O)Nc1nnc(-c2ccncc2)s1	5.0*	13	-4	-19	-1	4.9*
Fc1ccccc1Nc1n[nH]c(=S)s1	1	1	12	-2	-4	·
O=C(CSc1ccc(-c2nc3ccccc3[nH]2)cn1)N1CCN(C(=O)c2ccco2)CC1	5.1*	11	-1	-5	1	2
SMILES	MsrA inhibitor	rCAG binder	HGIII-sPLA2 inh	MsrA act	PG9 binder	MsrA conf
COC(=O)[C@]12C[C@H](CC(=O)NCC3CCCCC3)C(=O)N(Cc3cccc4ccccc34)C1=C[C@H](C1CCCC1)O[C@@H]2C	·	13	9	·	·	·
CCOc1ccccc1-c1cc(C(=O)N/N=C/c2ccc(O)c(OC)c2)c2ccccc2n1	4.9*	12	-17	-7	-2	2
CN(C)c1ccc(-c2sc(Nc3ccccc3)n[n+]2-c2ccc(F)cc2)cc1	1	7	2	0	-1	·
COc1ccc([C@H](C#Cc2ccccc2)CC(=O)O)cc1OC1CCCC1	·	20	-3	·	·	·
O=C(O)CC1S/C(=N/N=C/C=C/c2ccccc2[N+](=O)[O-])NC1=O (centres undefined)	6.2*	4	-2	-4	-2	6.3*
CN(C)c1ccc(/C=C(/NC(=O)c2ccccc2)C(=O)N2CCCC2)cc1	5.4*	4	15	-4	-3	3
COc1ccc(/C=C/C(=O)C2(O)CCCCC2)cc1OC	5.3*	-3	-3	-6	0	4
O=C(N/N=C/c1ccc([N+](=O)[O-])cc1)c1ccc2nc[nH]c2c1	5.6*	-1	-3	-1	-1	4.8*
C=CCNc1nc(N)c(C(=O)Nc2cc(C)on2)s1	6.2*	-3	6	-6	-6	3
